TGFb inhibitor: TGF-b pathway inhibition; HepG2 CAGA-GFP TGF-b/SMAD3 reporter, GFP fluorescence, 18 h; TGF-beta stimulated, 500 pg/mL final; Potency, µM (highest dose often 46.1 µM), for the others: top-dose activity, negative = inhibition, most hits filed as inhibitors; hit rate 1.2% among 410,000; AID 588855; further: on the % scale 0 is the no-effect control and ±100 the full control effect; nearly all actives have a fitted effect of over 65% in size
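Smad-responsive CAGA-GFP expression was quantified in HEPG2 cells exposed to compounds and 500 pg/mL final TGF-beta for 18 h at 37 degrees C; unstimulated wells defined full inhibition.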
DT40 TDP1 no CPT: qHTS for Inhibitors of human tyrosyl-DNA phosphodiesterase 1 (TDP1): qHTS in cells in absence of CPT. Potency, µM (series often up to 46.2 µM), for inactives: at the highest dose activity change, negative = growth inhibition, actives largely listed as inhibitors. AID 686978, 2013. hit rate 15% among 420,000. DT40 Tdp1-/- hTDP1 cells, no CPT, ATP luminescence, 48 h; further: on the % scale 0 is the no-effect control and ±100 the full control effect; nearly all actives have a fitted effect of over 55% in size
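Cells were dispensed at 400 per well, compounds added by pin tool, plates incubated ≥48 hr at 37 °C, then CellTiter-Glo added for 30 min at room temperature before luminescence reading. Line: DT40 Tdp1-/- complemented with hTDP1; camptothecin omitted.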
HepG2 viability: kills HepG2 cells in TGF-b inhibitor counter-screen. Potency, µM (top dose mostly 46.1 µM), for inactives: top-dose activity change, negative = cytotoxicity, most hits filed as cytotoxic. hit rate 0.76% among 410,000. HepG2 CAGA-GFP viability, ATP luminescence, 18 h
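CellTiter-Glo luminescence gave cytotoxicity after 18 hours at 37 degrees C. The cells were HepG2 CAGA-GFP in 1% FBS DMEM, stimulated with 500 pg/mL TGF-beta after compound addition. %Activity was normalised to no-cell wells (complete cell-killing) and DMSO (no toxicity), and curves were fitted and classified.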
DT40 TDP1 CPT: growth inhibition of DT40 Tdp1-/-;hTDP1 cells with camptothecin (screen for TDP1 inhibitors); chicken DT40 Tdp1-/-;hTDP1 cells + 20 nM CPT, ATP luminescence, 48 h; Potency, µM (top dose mostly 46.2 µM), for inactives: at the top dose activity change, negative = growth inhibition, hits mostly inhibitors; hit rate 12% among 420,000; further: on the % scale 0 is the no-effect control and ±100 the full control effect; nearly all actives have a fitted effect of over 55% in size
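Cell growth measured by CellTiter-Glo luminescence after a minimum 48 h, 37 C compound exposure with 20 nM CPT in Tdp1-knockout DT40 cells stably expressing hTDP1, seeded 400/well; qHTS titration format.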
ATXN2 expr inh: ATXN2 expression inhibition; HEK-293 ATXN2-luciferase reporter, luminescence, 24 h; Potency, µM (highest dose often 57 µM), without a hit: at the top dose activity change, negative = inhibition, most hits filed as inhibitors; hit rate 0.72% among 360,000; AID 1745845; further: on the % scale 0 is the no-effect control and ±100 the full control effect; nearly all actives have a fitted effect of over 55% in size
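qHTS (up to 57 uM final) was run with 24 h compound exposure of reporter cells at 37 °C. Each well was multiplexed: SteadyGlo luminescence measured ATXN2-luciferase expression after a fluorogenic Gly-Phe-AFC viability readout (25 uM final).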
ATXN viability: viability counter-screen for ATXN expression inhibitors | S2 cells (HEK-293 line with an ATXN2-luciferase reporter) viability, CellTiter-Fluor protease fluorescence, 24 h | Potency, µM (titrated, usually from 56.7 µM), actives largely listed as cytotoxic | hit rate 0.49% among 400,000 | AID 651635; further: nearly all actives have a fitted effect of over 40% in size
An asterisk follows results filed as active; i = inactive; ? = inconclusive; . = no result given; ! = not active in a repeat; [ ] = another dose, or the depositor's remark. Compounds with a hit are over-represented: about 17% of the library has one in this group of screens. The call rests on the fitted dose curve; in most records, active means well fitted curve in the direction sought with a large enough effect; inconclusive means small, poorly fitted or top-dose-only effect, or another doubt; inactive means no such curve, though single readings can be large; an effect the other way counts as inactive or inconclusive. Potency means the concentration at half of the fitted maximal effect.

SMILES	TGFb inhibitor	DT40 TDP1 no CPT	HepG2 viability	DT40 TDP1 CPT	ATXN2 expr inh	ATXN viability
Cc1ccc(C(=O)NC(=S)NCc2cccnc2)cc1C	-4%	-9%	-8%	-4%	-18%	i
CCCCc1ccc(NC(=O)COc2cccc3c(=O)n(C)ccc23)cc1	8.9µM*	18µM*	-51%	13µM*	?	?
CC(C)(C)CC(=O)Nc1nn[nH]n1	-3%	-13%	21%	3%	2%	i
COc1cc(NC(=O)c2ccc(-c3ccnn3C)c3ccoc23)cc(OC)c1OC	-4%	21µM*	-3%	?	12%	i
COc1cc(/C=C2\SC(=S)N(CCC(=O)NC3CCCC3)C2=O)cc(OC)c1OC	18%	?	3%	?	7%	i
CC1(Cc2c(Cl)cccc2Cl)C(=O)Nc2cc(-c3ccccc3Cl)ccc21 (stereo not given)	?	?	-53%	?	-28%	?
O=C1CCN(Cc2ccccc2)S(=O)(=O)c2ccccc21	-6%	?	6%	29µM*	-5%	i
Cc1c(NC(=O)C(F)(F)F)ccc2nc3c(=O)n(C)c(=O)n(C)c3nc12	16%	16µM*	-41%	?	11%	i
COc1ccc(N(CCC#N)C(=O)/C(C#N)=C\c2cccs2)cc1	-2%	-19%	6%	-12%	10%	i
CC1(C)Cc2c(c(N3CCCC3)nc3sc4c(N5CCN(CCO)CC5)ncnc4c23)CO1	-12%	11µM*	-31%	16µM*	-24%	?
C[C@@H]1Cn2cnc(C(=O)N[C@@H](C)C(=O)OC(C)(C)C)c2C(=O)N1	-13%	-22%	-19%	-1%	4%	i
COc1ccc(-c2cccc(NS(=O)(=O)c3ccc(C)s3)c2)nn1	?	16µM*	-25%	15µM*	-18%	i
Cc1sc2ncnc(N3CCC(C(=O)NNC(=O)COc4ccc(Cl)cc4)CC3)c2c1C	?	?	-35%	?	.	?
CN(C)C(=O)CNc1ccn2nc(-c3cccc(Cl)c3)cc2n1	-11%	18µM*	-35%	23µM*	-7%	i
CCCCCCCC/C=C\CCCCCCCC(=O)NCc1ccc(O)c(OC)c1	.	?	.	3.3µM*	-26%	i
O=C(O)CC(Cc1ccc(Cl)cc1)C(=O)Nc1ccc([N+](=O)[O-])cc1 (stereo not given)	2%	-1%	3%	2%	10%	i
OCCN=c1cc(-c2ccccc2)oc2ccc(Cl)cc12	?	16µM*	-29%	?	-9%	i
COc1ccc(Nc2nc(C(C)(C)C)nc3c2nnn3Cc2ccccc2Cl)cc1OC	-8%	15µM*	-2%	18µM*	1%	i
COCCCNC(=O)C(=O)NCC1CCCN1S(=O)(=O)c1cccs1 (stereo not given)	6%	1%	9%	-7%	22%	i
O=C(Nc1ccc2c(c1)OCO2)O[C@@H]1C[C@H]2CCCC(=O)N3CC[C@@H](C1)[C@@H]23	-13%	-24%	-30%	-19%	9%	i
Cc1ccc(C(=O)NCCc2ccc(Cl)cc2)cc1-n1c(C)nc2cccnc21	-9%	23µM*	-29%	?	.	.
CCOC(=O)C1(C)CCCCCN1C(=O)c1ccc(SC(F)(F)F)cc1 (stereo not given)	16%	?	-3%	?	-3%	i
O=C(Cn1cc(SCc2ccccc2)c2ccccc21)N1CCCCCC1	?	?	-1%	?	-14%	?
O=C(O)COc1ccccc1/C=N/NC(=O)CSc1nnc(-c2ccc(Cl)cc2)n1C1CCCCC1	-1%	1%	20%	-9%	.	?
CC(C)c1csc(CN2CCN(Cc3ccc(F)cc3)C(CCO)C2)n1 (stereo not given)	3.5µM*	-29%	10%	-1%	-20%	i
SMILES	TGFb inhibitor	DT40 TDP1 no CPT	HepG2 viability	DT40 TDP1 CPT	ATXN2 expr inh	ATXN viability
O=C(N/N=C/c1ccncc1)c1nc(-c2ccccc2)n2c1CCCCC2	0%	7.3µM*	2%	7.3µM*	-8%	i
Cc1cccc(OCCCC(=O)Nc2ccc(Cl)c(S(=O)(=O)N3CCOCC3)c2)c1	?	12µM*	-15%	23µM*	?	i
O=C(NCc1cccnc1)c1cc(C2CCCCN2C(=O)c2ccc(Cl)cc2)on1 (stereo not given)	-19%	-28%	-25%	-19%	-12%	i
COc1ccc(NC(=O)CSCC(=O)N(C)CCOc2ccc(Cl)cc2)cc1	-25%	?	-24%	?	3%	?
COc1ccc(CN2CCC(C(=O)c3ccc(F)cc3)CC2)cc1	-4%	-16%	-1%	-18%	.	?
CN(C)CCNC(=O)COc1ccc(C23CC4CC(CC(C4)C2)C3)cc1	?	21µM*	-89%	26µM*	-17%	i
NC(=O)N/N=C/c1cn(-c2ccccc2)nc1-c1cccs1	-1%	?	-25%	16µM*	37%	i
COC(=O)[C@]12CCCCC=C1N(Cc1ccco1)C(=O)[C@H](CC(=O)NCc1ccc(C)o1)C2	.	?	.	?	11%	i
COc1cccc(CC2(CO)CCCN(Cc3cn(C)c4ccccc34)C2)c1 (stereo not given)	?	23µM*	-44%	21µM*	.	i
Cc1ccc(NC(=O)N2CCCCCC2)cc1C	36%	24%	-7%	-2%	0%	i
CNc1nc2sc3c(c2c(=O)n1C)CC(C)(C)SC3	-26%	?	-25%	-30%	1%	?
COc1cccc2c1OCC([C@@H]1C[C@H]3CN(Cc4cccc(Cl)c4)C(=O)[C@]34CCCN14)=C2	-19%	?	-20%	16µM*	-22%	?
CC(C)Cc1nc2oc3c(NCCCN4CCOCC4)ncnc3c2c2c1CCC2	-29%	?	-15%	16µM*	-2%	i
c1ccc(-c2onc(-c3ccco3)c2-c2ccc3c(c2)OCO3)cc1	?	11µM*!	-33%	10µM*!	-4%	i
COc1ccc(C2CC(=O)c3cc(-c4nc(-c5cccc(Cl)c5)cs4)c(=O)[nH]c3C2)cc1OC (stereo not given)	4%	9.2µM*	-7%	?	-4%	i
COCCCn1c(=O)c2sccc2n2c(CCCC(=O)Nc3cccc(C(F)(F)F)c3)nnc12	?	21µM*	-23%	16µM*	.	.
CC(C)(C)c1ccc(C(=O)N/N=C/c2cccc(Cl)c2)cc1	?	16µM*	-14%	?	47%	?

Screening results as filed in PubChem BioAssay.
